Source: PubChem BioAssay
POLH inh: DNA polymerase eta (human) inhibition. actives 1.2% (n = 390,000). AID 588591. Q9Y253. Potency, µM (top dose mostly 114 µM), for the others: at the top dose activity change, negative = inhibition, actives largely listed as inhibitors. recombinant Pol eta, fluorescent DNA replication assay; note: % is set by controls: 0 for no effect and ±100 for the full control effect
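Pol eta at 10 nM preincubated with compounds 15 min at room temperature; reaction started with fluorescent substrate (50 nM final) and read kinetically at 0 and 10 min.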
Pol kappa inh: blocks human DNA polymerase kappa activity; Q9UBT6; purified Pol kappa, fluorescent DNA synthesis assay, 10 min; Potency, µM (top dose mostly 107 µM), for the others: at the top dose activity, negative = inhibition, most hits filed as inhibitors; actives 0.53% (n = 400,000); note: % is set by controls: 0 for no effect and ±100 for the full control effect
Target sequence (Q9UBT6 whole entry, looked up): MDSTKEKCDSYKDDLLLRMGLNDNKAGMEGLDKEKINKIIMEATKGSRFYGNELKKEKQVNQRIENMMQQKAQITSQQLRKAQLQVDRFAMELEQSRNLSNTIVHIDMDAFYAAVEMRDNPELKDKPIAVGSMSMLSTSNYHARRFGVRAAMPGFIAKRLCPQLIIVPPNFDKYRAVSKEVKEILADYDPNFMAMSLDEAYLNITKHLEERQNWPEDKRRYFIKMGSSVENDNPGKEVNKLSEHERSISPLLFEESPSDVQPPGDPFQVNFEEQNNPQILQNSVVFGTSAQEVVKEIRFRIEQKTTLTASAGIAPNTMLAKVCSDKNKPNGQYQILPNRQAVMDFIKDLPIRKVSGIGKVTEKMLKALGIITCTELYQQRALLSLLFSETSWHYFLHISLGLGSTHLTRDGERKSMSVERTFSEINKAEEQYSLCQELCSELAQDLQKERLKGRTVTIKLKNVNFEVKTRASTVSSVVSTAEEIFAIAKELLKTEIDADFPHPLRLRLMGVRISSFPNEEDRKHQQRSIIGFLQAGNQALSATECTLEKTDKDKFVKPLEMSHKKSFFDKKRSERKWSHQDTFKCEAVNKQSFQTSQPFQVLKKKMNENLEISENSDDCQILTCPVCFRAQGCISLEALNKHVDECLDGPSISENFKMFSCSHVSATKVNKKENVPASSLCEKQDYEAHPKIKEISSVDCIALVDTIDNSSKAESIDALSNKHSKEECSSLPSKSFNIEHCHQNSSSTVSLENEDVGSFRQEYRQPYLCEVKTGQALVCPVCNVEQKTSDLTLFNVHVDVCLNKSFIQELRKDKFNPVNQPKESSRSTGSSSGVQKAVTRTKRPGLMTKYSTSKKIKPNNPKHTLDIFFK
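Readout: fluorescence, taken kinetically at 0 and 10 min. Conditions: 10 nM Pol kappa, 15 min RT compound preincubation, 50 nM substrate final. Controls: enzyme-free buffer wells.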
L3MBTL1 inh: blocks human L3MBTL1; Potency, µM (series often up to 57.1 µM), without a hit: at the top dose activity, negative = inhibition, most hits filed as inhibitors; actives 0.66% (n = 230,000); Q9Y468; AlphaScreen L3MBTL1–H3K9me1 peptide binding; note: % is set by controls: 0 for no effect and ±100 for the full control effect; nearly all actives have a fitted effect of over 60% in size
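Displacement of a biotinylated histone H3(1-15) peptide monomethylated at Lys9 (75 nM) from L3MBTL1 (50 nM) was measured by AlphaScreen after a 30 min room-temperature compound incubation; cefsulodin titration served as intraplate control.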
WRN helicase inh: inhibitors of human WRN helicase; WRN helicase unwinding, fluorescent forked duplex, kinetic; Potency, µM (series often up to 114 µM), without a hit: at the top dose activity change, negative = inhibition, actives largely listed as inhibitors; Q14191; actives 0.46% (n = 360,000); note: % is set by controls: 0 for no effect and ±100 for the full control effect; nearly all actives have a fitted effect of over 55% in size
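WRN at 20 nM final was preincubated with compound for 15 min at room temperature; reaction started with 100 nM forked duplex oligonucleotide carrying fluorophore and quencher plus 2 mM ATP (final). Unwinding followed kinetically by red fluorescence (ex 525/em 598 nm).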
POLB inh: blocks human DNA polymerase beta activity; AID 485314; actives 1.3% (n = 340,000); Pol beta primer extension/strand displacement, fluorescence kinetic; P06746; Potency, µM (doses to about 114 µM), for the others: at the highest dose activity change, negative = inhibition, most hits filed as inhibitors; note: % is set by controls: 0 for no effect and ±100 for the full control effect
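Reaction started by 50 nM substrate onto compound-treated Pol beta (10 nM, 15 min preincubation, room temperature); plates read at 0 min and 10 min. Normalized concentration-effect data fitted by four-parameter Hill equation.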
Pol iota inh: DNA polymerase iota (human) inhibition; Pol iota fluorescent replication assay, 10 min; Potency, µM (top dose mostly 115 µM), inactives show at the highest dose activity, negative = inhibition, hits mostly inhibitors; actives 1% (n = 390,000)
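Fluorescent replication assay read twice, at 0 min and 10 min after adding 50 nM (final) substrate. Enzyme (10 nM) and compounds were first incubated 15 min at room temperature; enzyme-free buffer wells were negative controls.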
Starred values were filed as active, the others as inactive; [ ] = dose if it differs, or a comment. This is a sample that favours compounds with a hit; in the whole collection about 2.5% have one here. Calls come from the whole dose curve; as a rule, active = well fitted curve in the direction sought with a large enough effect; inconclusive = small, poorly fitted or top-dose-only effect, or another doubt; inactive = no such curve, though single readings can be large; an effect the other way counts as inactive or inconclusive. Potency is the fitted concentration of half-maximal effect.

Screening COc1ccc(CC(=O)OCN2C(=O)c3ccccc3C2=O)cc1OC returned POLH inh -4.1%, Pol kappa inh -13.4%, WRN helicase inh -4.9%, POLB inh 37.1% and Pol iota inh 11.2%.
COc1ccc(C(=O)NC(=S)Nc2ccc(S(=O)(=O)Nc3cc(OC)ncn3)cc2)cc1 was read as POLH inh -1.2%, Pol kappa inh -14.3%, WRN helicase inh -19.6%, POLB inh 39.4% and Pol iota inh -2.0%.
Screening CN(C)c1ccc(/C=C/c2c[n+](C)cc3ccccc23)cc1 returned Pol kappa inh -19.4% and Pol iota inh -12.4%.
COc1ccc(C2C(C(C)=O)=C(C)N=c3s/c(=C\c4ccco4)c(=O)n32)c(OC)c1 (stereo not given) was read as POLH inh 2.3%, Pol kappa inh -32.0%, L3MBTL1 inh inconclusive, WRN helicase inh -12.3%, POLB inh 35.5µM* and Pol iota inh inconclusive.
Screening N#Cc1c(SCC(=O)Nc2cccc(C(F)(F)F)c2)sc2c(O)cc(=O)[nH]c12 returned POLH inh 20µM*, Pol kappa inh 25.1µM*, WRN helicase inh inconclusive, POLB inh 44.1% and Pol iota inh inconclusive.
For CCc1ccc(C(=O)NC(C(=O)O)C(C)C)cc1 (stereo not given) the results were POLH inh -7.3%, Pol kappa inh -3.9%, L3MBTL1 inh -3.4%, WRN helicase inh 9.3%, POLB inh 11.8% and Pol iota inh 2.5%.
COc1ccc(-n2nnnc2SCC(N)=O)cc1 was read as POLH inh 7.7%, Pol kappa inh -2.6%, L3MBTL1 inh 3.7%, WRN helicase inh 0.4%, POLB inh -2.3% and Pol iota inh 21.0%.
`Cc1oc(C)c2c(=O)cc(-c3ccc4c(c3)OCO4)cc(OC(=O)c3ccccc3Cl)c12` gave POLH inh inconclusive, Pol kappa inh inconclusive, POLB inh 17.8µM* and Pol iota inh 79.4µM*.
`CCNC(=O)C1(C)CCN(C(=O)c2ccc(F)cc2Cl)C1` (stereo not given) gave WRN helicase inh 6.3%[57.1 µM].
For Cc1cccc(C(=O)NNC(=O)c2ccc(F)cc2)c1 the results were POLH inh 5.9%, Pol kappa inh 1.2%[60.1 µM], L3MBTL1 inh 3.9%, WRN helicase inh 7.5%, POLB inh 1.2% and Pol iota inh 21.1%.
For O=C(Oc1c(Br)cc(Br)c2cccnc12)N1CCCCC1 the results were POLH inh -11.8%, Pol kappa inh -19.3%, WRN helicase inh 2.3%, POLB inh 6.8% and Pol iota inh 1.5%.
COc1ccc(C(=O)O)cc1NC(=S)NC(=O)c1ccc(-c2ccc(Cl)cc2)o1 was read as POLH inh 20µM*, Pol kappa inh -16.2%, WRN helicase inh -5.4%[11.6 µM], POLB inh -1.7% and Pol iota inh inconclusive.
CCC1CN(C(=O)NCc2cccc(OC)c2)c2cc(Cl)ccc2O1 (stereo not given) was read as POLH inh -25.7%, Pol kappa inh -11.2%[60.1 µM], WRN helicase inh -2.6%, POLB inh -19.7% and Pol iota inh 13.6%.
O=C(NCCc1ccccc1)c1cc2ncc(Br)cn2n1 was read as POLH inh inconclusive, Pol kappa inh -13.9%, WRN helicase inh -23.8%, POLB inh 39.8µM* and Pol iota inh inconclusive.
For CCN(CC)S(=O)(=O)c1cc(NC(=O)Cn2ncc(Cl)c(Cl)c2=O)ccc1C the results were POLH inh 35.5µM*, Pol kappa inh 70.8µM*, L3MBTL1 inh 17.8µM*, WRN helicase inh -34.9%, POLB inh 28.2µM* and Pol iota inh 25.1µM*.
